Experimental data: ChEMBL document CHEMBL3988442, “University of Dundee, Small-Polar-MMV Screening Library” (2021)
Among all 38,000 compounds or so, about 1,200 (3.2%) showed an effect of 50% or more. The median lay at about -58%. The list comes from a sample in which strong results are over-represented; it also holds similar structures and randomly drawn compounds.

These compounds were tested on Plasmodium falciparum (assay: Calibr Malaria Delayed Death Assay SOP). Details: concentration 4.99e-06 (unit not given; other assays of the set use mol/L).
Assay type: functional, organism-based
Set-up: scale not given: in the data most compounds retested in dose-response had high values

SMILES | Percent Effect
Cc1cnn(CCNCc2ccc(F)cc2Cl)c1 | -82.03%
Br.Cc1cc(C)c(N(CC(O)CNCc2ccccc2)S(C)(=O)=O)c(C)c1 (configuration not stated) | 69.59%
Cc1nc[nH]c1-c1nccn1CCN1CCCOC1=O | -113%
CCN1C[C@H]2[C@@H](C1)N(c1ncc(F)cn1)CC[C@H]2OC.O=C(O)C(F)(F)F.O=C(O)C(F)(F)F | 33.74%
CCN(CC)C(=O)N1CCN(Cc2cnc(C)nc2)[C@H]2CS(=O)(=O)C[C@H]21 | -158.8%
COc1cc(CNc2ccc(C)c(Cl)c2)ccc1OCC(N)=O | -61.06%
N#Cc1cccc(CNCCC(=O)N2CCc3sccc3C2)c1 | 18.53%
O=C(C1CCC1)N1CCCC(c2cccc(-n3ccnc3)n2)C1 (configuration not stated) | -55.02%
Cc1ccc(CN2CC[C@@]3(O)CCN(S(=O)(=O)N(C)C)C[C@H]3C2)cc1C | 52.24%
Cc1ccncc1NS(=O)(=O)c1ccc(Cl)s1 | -120.5%
Cc1nc(C)n(C2CCCN(C(=O)CCCNc3ncccn3)C2)n1 (configuration not stated) | -99.16%
CC/N=c1\nc(NCC)nc2n1C(O)(Nc1ccc(C)cc1C)CS2 (configuration not stated) | -60.63%
O=C(C1CC1)N1CCC2(CC1)COCCN2Cc1ccc(F)cc1.O=C(O)C(F)(F)F | -44.57%
O=C(O)C(F)(F)F.O=C(c1ccccn1)N1C[C@H]2CCC[C@@]2(COCC2CCOCC2)C1 | -43.42%
COCCNC(=O)Cn1cc2c(n1)c(C)nn2C | -119.4%
O=C(O)C(F)(F)F.c1cncc(N2CCC3(CCCN(c4ccncc4)C3)CC2)c1 | 46.04%
COC(=O)c1cc(C)nc(N2CCN(Cc3ccn(C(C)C)c3)CC2)n1 | -8.689%
CCCC(NC(=O)c1ccc(C)cc1C)c1nnn[nH]1 (configuration not stated) | -70.8%
CCS(=O)(=O)CC(=O)NCC1(c2c(F)cccc2F)CCCC1 | -98.46%
COCC1CN(CCOc2ccc(Cl)cc2)Cc2c1cnn2C.O=C(O)C(F)(F)F.O=C(O)C(F)(F)F (configuration not stated) | -4.236%
O=C(NCCc1ccncc1)[C@H]1C[C@@H]2CCN(c3nncs3)C[C@H]2O1 | -93.92%
Cc1cccc2c1OCCC2NCc1c(C)nn(C)c1N(C)C (configuration not stated) | -2.294%
Cc1csc(CNC(=O)NCC2(c3ccc4c(c3)OCO4)CC2)n1 | -58.48%

SMILES | Percent Effect
CC(C)[C@@H]1CN(CCOc2ccc(Cl)cc2)C[C@H]1NS(C)(=O)=O | 45.65%
OCCNc1nc(Nc2ccccc2)c2nccnc2n1 | -38.96%
CS(=O)(=O)CCCNC(=O)Nc1sc2ccccc2c1Cl | -18.18%
Cc1cnn(CCNCC(O)c2ccc(C(F)(F)F)cc2)c1 (configuration not stated) | 71.82%
O=S(=O)(Cc1ccccc1Cl)NCCCN1CCCC1 | 78.29%
Cc1ccoc1C(=O)N1CCO[C@H]2[C@H](OCc3ccncc3)CC[C@@H]21 | -118.2%
COc1cc(OC)c(C2CC(=O)Oc3cc(C)[nH]c(=O)c32)c(OC)c1 (configuration not stated) | -23.56%
Cc1noc(C)c1CN1CC2(CCN(Cc3c[nH]cn3)CC2)CC1=O | -101.4%
O=C(NCc1ccco1)[C@H]1CC[C@@H]2[C@@H](CCN2Cc2cccnc2)O1.O=C(O)C(F)(F)F.O=C(O)C(F)(F)F | -37.9%
N#CC1(C(=O)N2CCOC(c3ccc(F)cc3)C2)CCCC1 (configuration not stated) | -26.56%
C=C(C)CNCC1(O)CCCN(Cc2ccc(F)c(F)c2)C1=O (configuration not stated) | -91.62%
O=S(=O)(N1CCCC1)N(Cc1ccccc1)CC1CCCO1 (configuration not stated) | -64.47%
CCCc1cnc(C)nc1N1CCC(Cc2ccc(CO)cc2)C1 (configuration not stated) | -3.438%
COCCN1CC[C@H](OC)[C@@H]1Cc1ccccc1.O=C(O)C(F)(F)F | 62.78%
O=C(NCC1CCOCC1)c1cc(-c2ccc3c(c2)CCO3)n[nH]1 | -4.569%
Cc1n[nH]c(C)c1NC(=O)Nc1cccnc1N1CCCC1 | -5.845%
O=c1cc2c(nn1CN1CCSCC1)CCC2 | -0.0745%
CCn1cc(S(=O)(=O)N2CCCC2c2ccc(C)o2)cn1 (configuration not stated) | -154.6%
Cc1nc(-c2nnc[nH]2)sc1C(=O)N1CCCC1c1cccs1 (configuration not stated) | -86.12%
CC(=O)Nc1nc(C2CCN(C(=O)c3cncs3)CC2)cs1 | 38.41%
Cc1cc(C(=O)N2CCn3cc(CN(C)C)nc3C2)no1 | -39.89%
CCN(C)CC(C)Cn1cnc(-c2ccccc2)c1C (configuration not stated) | -12.51%
NS(=O)(=O)c1ccc(NCc2ccccc2F)cc1C(F)(F)F | -7.015%

SMILES | Percent Effect
CC(C)(C)CN1CCCC12CCN(S(=O)(=O)c1ccccc1)C2.O=C(O)C(F)(F)F (configuration not stated) | 29.05%
CC(C)n1[nH]c(=O)c2c1NC(=O)CC2c1ccncc1 (configuration not stated) | -11.96%
Cc1ccc(CN(c2cc(C)nc3nc(C(F)(F)F)nn23)C2CC2)cc1 | 93.63%
CN1CCN(C)C2(CCN(Cc3ccc(C4CCCCO4)o3)CC2)C1 (configuration not stated) | -149.2%
O=C(CCc1ccco1)NS(=O)(=O)N1CCOc2ccccc21 | -129.3%
COc1cccc(-c2n[nH]cc2CNC2CCN(C3CC3)CC2)c1.Cl | 18.36%
CN1CCC(C(=O)N2CCN(Cc3cccc(Cl)c3)CC2)CC1=O (configuration not stated) | -101.4%
CC(C1CCN(Cc2ccc(OC(F)F)cc2)CC1)N1CCOCC1 (configuration not stated) | -27.61%
CO[C@H]1CCN(Cc2cccs2)[C@@H]2CN(Cc3ccncc3)C[C@H]12.O=C(O)C(F)(F)F.O=C(O)C(F)(F)F.O=C(O)C(F)(F)F | 59.98%
O=S(=O)(CCCN1CCCC1Cn1cncn1)c1ccccc1 (configuration not stated) | -135.1%
Cc1ncc(CN2CCCC(c3cc(C(N)=O)[nH]n3)C2)s1 (configuration not stated) | -114.1%
O=C(c1cccc(CNS(=O)(=O)c2ccccc2F)c1)N1CCCC1 | -96.06%
CC(NC(=O)CSCC#N)c1ccccc1 (configuration not stated) | -131%
Cc1ccc(-c2cc(CNc3ncnc4c3CCNCC4)no2)cc1 | 62.41%
Cc1cccc(CNC2CC3(CCN(CCO)CC3)c3ccccc32)n1.O=C(O)C(F)(F)F.O=C(O)C(F)(F)F (configuration not stated) | 77.51%
COC(=O)N1CCCCC1C(=O)N1CCN(c2cccnc2)CC1 (configuration not stated) | -94.01%
CCS(=O)(=O)NCCNCc1ccc(Cl)c2cccnc12 | 60.34%
O=C(O)c1cn2cc(C(F)(F)F)ccc2n1 | -36.42%
CC(=O)N1CCC2(CC1)c1ncc(-c3ccc(F)cc3)n1CCN2C | -51.39%
COc1cccc(-c2cc(CN)ccc2F)c1F | -75.66%
COc1cccc(CN2CCCC2c2cccc(F)c2)c1OC (configuration not stated) | 53.66%
